This excerpt belongs to a sample that is enriched for hits.
DUX4 inh = blocks DUX4-driven transcriptional activation | 37,000 tested, 0.8% active | activity change, negative = inhibition, % (test concentration not listed) | 293T-iDUX4 ZSCAN4-Gaussia luciferase reporter, 24 h; hits give low values;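 active = mean inhibition of at least 10% in the main channel, exceeding the control channel by a set limit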;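 also: 0% = median of neutral control wells and -100% = median of positive control wells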
Numbers without * were called inactive; ! = not confirmed by another sample.

SMILES | DUX4 inh
O=C1N[C@H](Cc2ccccc2)COCc2cnnn2CC[C@H]1Cc1cccc(F)c1 | 3.1
CN(C)C(=O)c1ccc(-c2ccc([C@@H]3[C@@H](CO)N4CCCCN(CCC(F)(F)F)C[C@H]34)cc2)cc1 | 7.0
COCC(=O)N1CC[C@@H]2[C@H]1c1cc(C#Cc3ccc(OC)cc3)ccc1N[C@@H]2CO | -18.1*
Cc1ccccc1S(=O)(=O)N(C)C[C@H]1OCc2ccccc2-c2ccccc2C(=O)N([C@@H](C)CO)C[C@@H]1C | -8.4
C[C@@H]1CN([C@H](C)CO)C(=O)c2c(c3ccccc3n2C)-c2ccccc2CO[C@H]1CN(C)Cc1cccc(O)c1 | 4.3
C[C@H](CO)N1C[C@H](C)[C@@H](CN(C)C(=O)c2cc(Cl)cc(Cl)c2)OCc2ccccc2-c2c(n(C)c3ccccc23)C1=O | 13.3
C[C@@H]1CN([C@@H](C)CO)C(=O)c2c(c3ccccc3n2C)-c2ccccc2CO[C@H]1CN(C)Cc1ccncc1 | -6.3
COc1ccccc1C#Cc1ccc2c(c1)[C@H]1[C@H](CCN1C(=O)CN1CCOCC1)[C@H](CO)N2 | -20.6*
CN(C)CC(=O)Nc1ccc2c(c1)[C@@H]1C[C@H](CC(=O)NC3CCCCC3)O[C@@H](CO)[C@@H]1O2 | -4.5
COc1ccc2c3c([nH]c2c1)[C@@H](CO)N(C(=O)c1ccccn1)CC31CCN(C(=O)C2CC2)CC1 | -1.2
O=C(c1ccncc1)N1CC2(C1)[C@H](c1ccccc1)[C@H](CO)N2CC1CC1 | 11.7
Cc1ccc(-c2ccc([C@@H]3[C@@H](CO)N4CCCCN(S(=O)(=O)c5ccccc5C)C[C@H]34)cc2)cc1 | -24.5*
C[C@H]1CN([C@@H](C)CO)C(=O)c2ccccc2-c2ccccc2CO[C@@H]1CN(C)Cc1cccc(F)c1 | -3.4
COC(=O)c1ccc(CN2CC(=O)N3[C@H](CO)[C@H](c4ccc(-c5ccccc5)cc4)[C@H]3C2)cc1 | 2.9
COc1ccc2c3c([nH]c2c1)[C@H](CO)N(Cc1ccc(Cl)cc1)CC31CCN(C(=O)CN(C)C)CC1 | 11.3
Cc1ccccc1S(=O)(=O)N1CCCCN2[C@@H](CO)[C@H](c3ccc(-c4cccc(F)c4)cc3)[C@@H]2C1 | -46.9*
C[C@@H](O)C#Cc1ccc([C@H]2[C@@H](CO)N3CCCCN(C(=O)c4ccc5c(c4)OCO5)C[C@@H]23)cc1 | 22.1
COc1ccc(NC(=O)N(C)C[C@H]2OCc3ccccc3-c3ccccc3C(=O)N([C@@H](C)CO)C[C@@H]2C)cc1 | 6.9
Cc1cccc(-c2ccc([C@H]3[C@@H](CO)N4CCCCN(S(=O)(=O)c5ccccc5F)C[C@@H]34)cc2)c1 | -3.1
COc1cccc(-c2ccc(C3[C@H]4CNC[C@@H]3N4Cc3ccccc3F)cc2)c1 (stereo not given in full) | 7.1
N#C[C@H]1[C@H](c2ccccc2)[C@@H](CO)N1C(=O)c1ccc2c(c1)OCO2 | -4.2
O=C(Cc1ccccc1)N1CC[C@@H]2[C@@H](CO)Nc3ccc(-c4cccc(F)c4)cc3[C@@H]21 | 6.6
O=C(C[C@H]1C[C@H]2c3cc(NC(=O)NC4CCCCC4)ccc3O[C@H]2[C@H](CO)O1)NCc1ccccn1 | -0.7
CCS(=O)(=O)N1CC2(CN(Cc3ccccc3F)[C@@H](CO)c3[nH]c4cc(OC)ccc4c32)C1 | -45.9*
Cc1ccc(CN2CC(=O)N3[C@H](C2)[C@H](c2ccc(-c4ccccc4F)cc2)[C@@H]3CO)cc1 | 1.7
SMILES | DUX4 inh
O=C(Cc1ccccc1)N1CC[C@@H]2[C@H]1c1cc(-c3ccc(F)cc3)ccc1N[C@@H]2CO | -23.5*
CC(C)CC#Cc1ccc([C@H]2[C@@H](CO)N3CCCCN(S(=O)(=O)c4ccc(F)cc4)C[C@@H]23)cc1 | -34.3*
COc1cccc(CN2C[C@@H]3N[C@H](C2)C3c2ccc(-c3ccccc3F)cc2)c1 (stereo not given in full) | -19.0*!
COc1ccc(-c2ccccc2[C@@H]2[C@H](C#N)N(C(=O)c3cccnc3)[C@H]2CO)cc1 | 16.7
Cc1cccc(S(=O)(=O)N2CCCCN3[C@H](CO)[C@H](c4ccc(-c5ccncc5)cc4)[C@H]3C2)c1 | -7.5
O=C1CN(S(=O)(=O)c2ccccc2)C[C@@H]2[C@@H](c3ccc(Br)cc3)[C@@H](CO)N12 | 1.4
CC=Cc1ccc2n(c1=O)C[C@@H]1[C@@H](CO)[C@H](C(=O)OC)N(CCc3ccccc3)[C@H]21 (mixture of isomers) | 8.1
CCCC#Cc1cnc2c(c1)C(=O)N([C@@H](C)CO)C[C@@H](C)[C@@H](CN(C)C(=O)Nc1cc(F)ccc1F)O2 | -4.8
COCC(=O)N1CC2(CCN(Cc3ccccc3Cl)CC2)c2c([nH]c3cc(OC)ccc23)[C@H]1CO | -4.8
O=C(Cc1cccnc1)N1CC(=O)N2[C@H](CO)[C@@H](c3ccc(-c4cccc(F)c4)cc3)[C@H]2C1 | 9.5
O=C(c1ccncc1)N1CC2(C1)[C@H](c1ccccc1)[C@H](CO)N2CC1CCCC1 | -5.3
C[C@@H]1CN([C@H](C)CO)C(=O)c2c(c3ccccc3n2C)-c2ccccc2CO[C@@H]1CN(C)C(=O)c1ccc(F)cc1 | -5.5
C[C@@H]1CN([C@H](C)CO)C(=O)c2cc(C#CC3CC3)cnc2O[C@H]1CN(C)C(=O)c1ccc(F)cc1 | -0.8
COc1ccc2c3c([nH]c2c1)[C@@H](CO)N(Cc1ccc(F)cc1)CC31CN(C)C1 | -5.1
COc1ccccc1C#Cc1ccc2c(c1)[C@H]1[C@H](CCN1C(=O)CN1CCOCC1)[C@@H](CO)N2 | 1.6
O=C(c1ccc(F)cc1)N1CC[C@@H]2[C@H](CO)Nc3ccc(C#Cc4ccc(F)cc4)cc3[C@@H]21 | -19.7*
N#Cc1cccc(-c2ccc(C3[C@@H]4CN(C(=O)c5cccnc5)C[C@H]3N4)cc2)c1 (stereo not given in full) | -3.5
COc1ccc2c3c(n(C)c2c1)[C@@H](CO)N(C(=O)c1ccc(F)cc1)CC31CCN(CC2CC2)CC1 | 1.7
C[C@H]1CN([C@@H](C)CO)C(=O)c2c(c3ccccc3n2C)-c2ccccc2CO[C@@H]1CN(C)Cc1ccc(-c2ccccc2)cc1 | -41.4*
N#Cc1ccc(-c2ccc([C@H]3[C@H]4CN(C(=O)Cc5ccccc5)CC(=O)N4[C@H]3CO)cc2)cc1 | -0.7
C[C@@H]1CN([C@@H](C)CO)C(=O)c2cc(NS(=O)(=O)c3cn(C)cn3)ccc2O[C@@H](C)CCCCO[C@H]1CN(C)C(=O)CCCN(C)C | -0.2
CC(C)[C@H]1COCc2cn(nn2)CC[C@@H](Cc2ccc(Cl)cc2)C(=O)N1 | -0.6
C[C@@H]1CN([C@H](C)CO)C(=O)c2c(c3ccccc3n2C)-c2ccccc2CO[C@@H]1CN(C)Cc1ccc(O)cc1 | -8.0
OC[C@H]1[C@H](c2ccc(-c3cccc(F)c3)cc2)[C@@H]2CN(CCC(F)(F)F)CCCCN12 | -47.0*
CN(C)C(=O)c1cccc(-c2ccc(C3[C@@H]4CN(Cc5ccccc5F)C[C@H]3N4)cc2)c1 (stereo not given in full) | -17.5*!
CN(C)C(=O)c1ccc(-c2ccc([C@H]3[C@@H](CO)N4CCCCN(CCC(F)(F)F)C[C@@H]34)cc2)cc1 | 5.9
OC[C@H]1[C@H](c2ccc(-c3ccccc3F)cc2)[C@@H]2CN(Cc3ccncc3)CCCCN12 | 1.6
C[C@@H]1CN([C@H](C)CO)C(=O)c2ccccc2-c2ccccc2CO[C@@H]1CN(C)Cc1cccc2c1OCCCO2 | 2.7
C[C@@H]1CN([C@@H](C)CO)C(=O)c2c(c3ccccc3n2C)-c2ccccc2CO[C@@H]1CN(C)C(=O)c1ccncc1 | 1.1

Assay outcomes from PubChem BioAssay.
